These results are taken from PubChem BioAssay.

Test [1] concerns PRMT1 (protein arginine N-methyltransferase 1). In words: PRMT1 binders on small-molecule microarrays, primary screen, biochemical, small-molecule microarray, 635 nm fluorescence (AID 1088).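 Further: binding of Prmt1 protein to compounds spotted on small-molecule microarray slides.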 Particulars: small-molecule microarray binding, higher = more signal.
Test [2] is described as follows: yeast growth modulation, basal conditions, primary screen, YJM789 clinical isolate, OD600, 24 h (AID 1089).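 Further: growth of clinical yeast isolate S. cerevisiae YJM 789 seeded 1000 cells per well; test concentration not given here.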 Particulars: S. cerevisiae YJM789 growth, higher = more signal, called active from +8 up or from −8 down.
A short description of test [3]: fission yeast growth modulation, primary screen, strain 972, OD600, 24 h, no modulator (AID 1090).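 Further: basal condition with compound alone and no growth modifier present; test concentration not given here.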 Particulars: S. pombe 972 growth, higher = more signal, called active from +8 up or from −8 down.
A short description of test [4]: S. cerevisiae growth modulation with rapamycin, primary screen, strain BY4716, OD600, 96 h (AID 1091). Further: test concentration not given here. Particulars: higher = more signal, called active from +8 up or from −8 down.
In test [5] the target is Torsin-1A-interacting protein 2 (Homo sapiens) (UniProt Q8NFQ8). In words: LULL1 binders on small-molecule microarray, primary screen, cell lysate, human LULL1 lysate, 635/667 nm fluorescence (AID 1092).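 Further: probe is lysate of COS7 cells overexpressing human LULL1; score merges per-feature 667 nm fluorescence with signal-to-noise.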 Particulars: hLULL1 lysate binding, 635 nm fluorescence, higher = more signal.
Test [6] is described as follows: E. coli growth modulation, two-sided OD650, primary screen, E. coli filamentation project, strain DRC41, 24 h (AID 1093).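 Further: MC1000 strain lacking acrAB efflux and sulA so SOS filamentation is blocked; test concentration not given here.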 Particulars: OD650, 24 h, higher = more signal, called active from +8 up or from −8 down.
A short description of test [7]: small-molecule microarray binders of probe aLefty2, primary screen, biochemical, biotinylated probe, 635/667 nm fluorescence (AID 1094).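 Further: score merges spot fluorescence near 667 nm with spot signal-to-noise ratio.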 Particulars: higher = more signal.
Test [8] concerns Noggin (protein binding on small-molecule microarray). In words: Noggin binders on small-molecule microarray, primary screen, biochemical, 635/667 nm fluorescence (AID 1095).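 Further: score merges 667 nm feature fluorescence with signal to noise over triplicate slides.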 Particulars: 635 nm fluorescence, higher = more signal.
The target in test [9] is Neurogenic locus notch homolog protein 3 (Homo sapiens) (UniProt Q9UM47). The experiment in a line: NOTCH3 binders on small-molecule microarray, primary screen, biochemical, 635/667 nm fluorescence (AID 1096). Particulars: NOTCH3 binding, 635 nm fluorescence, higher = more signal.
Test [10] can be described thus: small-molecule microarray binders of probe aEGFR, primary screen, biochemical, biotinylated probe, 635/667 nm fluorescence (AID 1097).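 Further: probe is a biotinylated anti-EGFR antibody binding compounds printed on slides; score combines fluorescence near 667 nm and signal to noise of each spot.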 Particulars: higher = more signal.
The test system of test [11] is Plasmodium falciparum Sir2 (PF13_0152, Sir2A). The experiment in a line: pfSir2 binders on small-molecule microarrays, primary screen, biochemical, small-molecule microarray, 635 nm fluorescence (AID 1098).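 Further: score merges spot fluorescence intensity with its signal-to-noise ratio.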 Particulars: small-molecule microarray binding, fluorescence 635 nm; higher = more signal.
The nature of test [12]: small-molecule microarray binders of probe aDKK1, primary screen, biochemical, biotinylated probe, 635/667 nm fluorescence (AID 1099).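 Further: score merges 667nm spot fluorescence with signal to noise across triplicate slides; reference of the scale not given here.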 Particulars: higher = more signal.
A short description of test [13]: small-molecule microarray binders of probe aCHRDL2, primary screen, biochemical, biotinylated probe, 635/667 nm fluorescence (AID 1100). Particulars: higher = more signal.
Test [14] can be described thus: splicing luciferase reporter signal modulators, primary screen, spliceosome inhibition project, cell-based, HEK293, splice +/- reporter (AID 1101).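 Further: HEK293 cells carrying a splicing-competent luciferase reporter gene; test concentration not given here.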 Particulars: luminescence, 24 h, higher = more signal, called active from +8 up or from −8 down.
The target in test [15] is Fibroblast growth factor 10 (Homo sapiens) (UniProt O15520). The experiment in a line: FGF10 binders on small-molecule microarrays, primary screen, biochemical, small-molecule microarray, 635 nm fluorescence (AID 1102). Particulars: FGF10 binding, fluorescence 635 nm, higher = more signal.
Test [16] concerns glycogen synthase kinase-3 (GSK3A per assay name; protocol says GSK3B). The experiment in a line: GSK3 binders on small-molecule microarrays, primary screen, biochemical, small-molecule microarray, 635 nm fluorescence, GSK3A (AID 1103). Further: the record names both GSK3A and GSK3B. Particulars: small-molecule microarray binding, fluorescence 635 nm; higher = more signal.
Test [17] deals with Epidermal growth factor receptor (Homo sapiens) (UniProt P00533). In words: EGFR binders on small-molecule microarrays, primary screen, biochemical, small-molecule microarray, 635 nm fluorescence (AID 1104).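 Further: score merges 667 nm emission intensity with spot signal to noise over triplicate slides.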 Particulars: EGFR binding, higher = more signal.
The target in test [18] is Follistatin-related protein 3 (Homo sapiens) (UniProt O95633). The experiment in a line: FSTL3 binders on small-molecule microarrays, primary screen, biochemical, small-molecule microarray, 635 nm fluorescence (AID 1105).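 Further: score merges emission near 667 nm and signal to noise per printed spot across three slides.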 Particulars: FSTL3 binding, higher = more signal.
The target in test [19] is Dickkopf-related protein 1 (Homo sapiens) (UniProt O94907). The experiment in a line: DKK1 binders on small-molecule microarrays, primary screen, biochemical, small-molecule microarray, 635 nm fluorescence scan (AID 1106).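 Further: score merges emission near 667 nm with signal to noise over three replicate slides.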 Particulars: DKK1 binding, higher = more signal.
For test [20], the system named is Inhibin beta A chain (activin A). In words: INHBA (activin A) binders on microarrays, primary screen, biochemical, small-molecule microarray, 635 nm fluorescence scan (AID 1107).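 Further: mouse activin A protein probed at 4.33 µg/mL on printed slides; score merges bound-protein fluorescence near 667 nm with spot signal-to-noise.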 Particulars: small-molecule microarray binding, higher = more signal.

Calls of active or inactive are those of the source.

Follistatin-related protein 3 (Homo sapiens), sequence (O95633 whole entry, looked up): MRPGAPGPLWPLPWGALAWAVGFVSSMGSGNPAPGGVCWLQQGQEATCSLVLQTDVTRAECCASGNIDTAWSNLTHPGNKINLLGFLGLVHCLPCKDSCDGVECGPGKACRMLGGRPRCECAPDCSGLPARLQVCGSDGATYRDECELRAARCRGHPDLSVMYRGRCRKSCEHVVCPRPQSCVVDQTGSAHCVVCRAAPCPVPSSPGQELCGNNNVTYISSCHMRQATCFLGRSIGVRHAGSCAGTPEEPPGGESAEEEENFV
Neurogenic locus notch homolog protein 3 (Homo sapiens), sequence (Q9UM47 whole entry, looked up): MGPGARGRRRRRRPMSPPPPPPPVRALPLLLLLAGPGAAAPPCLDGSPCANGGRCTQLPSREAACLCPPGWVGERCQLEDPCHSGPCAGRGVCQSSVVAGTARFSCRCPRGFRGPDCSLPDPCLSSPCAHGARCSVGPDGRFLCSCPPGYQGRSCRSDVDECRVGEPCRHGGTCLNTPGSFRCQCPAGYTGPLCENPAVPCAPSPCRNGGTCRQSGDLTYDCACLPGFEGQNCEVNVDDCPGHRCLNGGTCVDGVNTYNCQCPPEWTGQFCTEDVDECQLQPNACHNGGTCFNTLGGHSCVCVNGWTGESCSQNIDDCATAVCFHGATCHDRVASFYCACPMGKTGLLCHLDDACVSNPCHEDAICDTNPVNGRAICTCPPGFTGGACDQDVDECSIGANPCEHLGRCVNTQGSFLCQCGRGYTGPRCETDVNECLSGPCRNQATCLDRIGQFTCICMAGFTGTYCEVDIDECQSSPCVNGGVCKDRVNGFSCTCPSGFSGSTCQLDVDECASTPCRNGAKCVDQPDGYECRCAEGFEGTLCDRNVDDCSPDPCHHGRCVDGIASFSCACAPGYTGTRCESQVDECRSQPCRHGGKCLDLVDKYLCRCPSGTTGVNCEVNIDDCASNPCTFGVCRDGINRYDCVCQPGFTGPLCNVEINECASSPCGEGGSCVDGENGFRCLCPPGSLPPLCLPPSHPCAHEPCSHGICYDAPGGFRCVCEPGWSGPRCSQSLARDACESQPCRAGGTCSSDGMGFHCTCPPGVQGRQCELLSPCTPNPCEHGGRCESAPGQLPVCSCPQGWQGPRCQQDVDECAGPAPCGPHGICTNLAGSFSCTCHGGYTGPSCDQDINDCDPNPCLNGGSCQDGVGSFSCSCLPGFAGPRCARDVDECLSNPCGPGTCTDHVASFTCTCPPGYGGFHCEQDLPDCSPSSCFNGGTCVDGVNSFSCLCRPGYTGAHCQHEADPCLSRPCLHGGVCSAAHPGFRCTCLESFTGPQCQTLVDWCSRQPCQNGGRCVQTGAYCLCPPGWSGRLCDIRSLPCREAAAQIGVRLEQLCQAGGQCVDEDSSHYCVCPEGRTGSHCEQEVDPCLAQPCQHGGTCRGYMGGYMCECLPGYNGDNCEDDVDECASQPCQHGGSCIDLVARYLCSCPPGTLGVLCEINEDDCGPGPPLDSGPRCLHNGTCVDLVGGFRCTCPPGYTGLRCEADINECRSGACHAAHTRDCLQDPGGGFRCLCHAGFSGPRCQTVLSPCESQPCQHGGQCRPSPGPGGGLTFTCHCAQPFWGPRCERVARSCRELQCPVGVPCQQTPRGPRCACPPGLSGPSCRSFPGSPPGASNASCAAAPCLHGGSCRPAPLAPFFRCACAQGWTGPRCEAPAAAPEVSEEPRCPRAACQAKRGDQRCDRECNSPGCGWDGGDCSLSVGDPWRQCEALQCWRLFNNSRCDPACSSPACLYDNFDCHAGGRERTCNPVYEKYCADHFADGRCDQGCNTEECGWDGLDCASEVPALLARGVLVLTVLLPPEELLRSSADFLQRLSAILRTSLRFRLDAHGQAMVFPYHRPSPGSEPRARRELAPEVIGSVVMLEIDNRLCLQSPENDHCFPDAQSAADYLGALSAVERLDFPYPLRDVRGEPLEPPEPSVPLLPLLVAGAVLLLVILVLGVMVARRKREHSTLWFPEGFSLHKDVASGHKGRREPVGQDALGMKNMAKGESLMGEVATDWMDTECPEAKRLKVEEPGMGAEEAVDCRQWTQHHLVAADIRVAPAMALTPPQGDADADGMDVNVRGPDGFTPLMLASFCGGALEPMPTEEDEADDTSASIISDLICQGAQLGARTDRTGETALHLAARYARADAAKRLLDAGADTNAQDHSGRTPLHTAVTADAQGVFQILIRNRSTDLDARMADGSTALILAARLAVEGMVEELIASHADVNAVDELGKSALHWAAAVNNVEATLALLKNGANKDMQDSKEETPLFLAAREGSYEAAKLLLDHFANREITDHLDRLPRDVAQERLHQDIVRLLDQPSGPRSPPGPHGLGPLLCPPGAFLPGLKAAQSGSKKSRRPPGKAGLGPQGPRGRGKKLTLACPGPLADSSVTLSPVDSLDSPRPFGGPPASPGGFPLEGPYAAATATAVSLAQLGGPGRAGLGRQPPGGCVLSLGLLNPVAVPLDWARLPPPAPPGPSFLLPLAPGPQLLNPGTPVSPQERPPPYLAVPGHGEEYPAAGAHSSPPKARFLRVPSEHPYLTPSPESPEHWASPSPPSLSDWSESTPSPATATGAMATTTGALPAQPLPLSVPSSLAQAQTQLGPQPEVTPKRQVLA
Fibroblast growth factor 10 (Homo sapiens), sequence (O15520 whole entry, looked up): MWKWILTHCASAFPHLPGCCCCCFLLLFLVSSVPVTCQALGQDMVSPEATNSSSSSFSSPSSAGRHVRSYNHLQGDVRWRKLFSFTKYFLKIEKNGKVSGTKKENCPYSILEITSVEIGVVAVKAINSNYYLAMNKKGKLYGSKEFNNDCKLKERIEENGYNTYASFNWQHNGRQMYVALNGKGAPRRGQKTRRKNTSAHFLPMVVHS
Dickkopf-related protein 1 (Homo sapiens), sequence (O94907 whole entry, looked up): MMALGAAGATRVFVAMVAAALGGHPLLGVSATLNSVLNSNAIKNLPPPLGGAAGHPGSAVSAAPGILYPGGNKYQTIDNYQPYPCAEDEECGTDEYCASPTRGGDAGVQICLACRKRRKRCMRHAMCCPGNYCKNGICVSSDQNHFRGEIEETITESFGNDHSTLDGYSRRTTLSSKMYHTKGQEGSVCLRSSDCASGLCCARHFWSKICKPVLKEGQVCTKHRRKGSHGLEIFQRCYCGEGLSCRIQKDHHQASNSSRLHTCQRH
Epidermal growth factor receptor (Homo sapiens), sequence (P00533 whole entry, looked up): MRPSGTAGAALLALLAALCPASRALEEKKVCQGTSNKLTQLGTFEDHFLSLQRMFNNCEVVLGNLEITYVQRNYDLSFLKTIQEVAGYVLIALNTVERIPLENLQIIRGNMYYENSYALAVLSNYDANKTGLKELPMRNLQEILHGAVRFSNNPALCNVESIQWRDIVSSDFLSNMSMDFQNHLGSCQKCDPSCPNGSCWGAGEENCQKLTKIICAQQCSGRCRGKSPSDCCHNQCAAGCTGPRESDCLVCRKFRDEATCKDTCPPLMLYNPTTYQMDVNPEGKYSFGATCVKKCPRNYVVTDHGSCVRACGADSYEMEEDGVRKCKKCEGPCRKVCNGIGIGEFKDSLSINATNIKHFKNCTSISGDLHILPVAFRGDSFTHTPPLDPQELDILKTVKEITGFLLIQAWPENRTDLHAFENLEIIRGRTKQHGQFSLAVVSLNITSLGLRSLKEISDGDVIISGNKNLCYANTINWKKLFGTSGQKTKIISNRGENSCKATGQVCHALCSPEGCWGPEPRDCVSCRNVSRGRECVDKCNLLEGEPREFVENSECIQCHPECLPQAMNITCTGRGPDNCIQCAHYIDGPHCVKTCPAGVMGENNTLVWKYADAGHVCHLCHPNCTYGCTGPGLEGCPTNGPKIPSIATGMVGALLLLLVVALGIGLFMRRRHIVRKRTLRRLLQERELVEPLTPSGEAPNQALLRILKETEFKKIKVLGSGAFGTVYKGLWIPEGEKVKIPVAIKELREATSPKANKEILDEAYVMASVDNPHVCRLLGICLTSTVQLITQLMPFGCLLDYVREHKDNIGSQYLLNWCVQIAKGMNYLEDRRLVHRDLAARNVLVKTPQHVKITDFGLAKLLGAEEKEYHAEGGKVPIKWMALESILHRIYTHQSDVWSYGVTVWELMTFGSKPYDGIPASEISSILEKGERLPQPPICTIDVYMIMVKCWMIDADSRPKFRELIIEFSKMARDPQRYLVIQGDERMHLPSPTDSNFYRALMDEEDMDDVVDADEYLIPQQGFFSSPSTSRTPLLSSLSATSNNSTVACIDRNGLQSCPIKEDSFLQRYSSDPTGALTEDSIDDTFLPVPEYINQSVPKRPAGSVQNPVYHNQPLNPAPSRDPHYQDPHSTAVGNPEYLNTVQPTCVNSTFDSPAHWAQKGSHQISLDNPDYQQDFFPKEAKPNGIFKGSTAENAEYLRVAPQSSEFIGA
Torsin-1A-interacting protein 2 (Homo sapiens), sequence (Q8NFQ8 whole entry, looked up): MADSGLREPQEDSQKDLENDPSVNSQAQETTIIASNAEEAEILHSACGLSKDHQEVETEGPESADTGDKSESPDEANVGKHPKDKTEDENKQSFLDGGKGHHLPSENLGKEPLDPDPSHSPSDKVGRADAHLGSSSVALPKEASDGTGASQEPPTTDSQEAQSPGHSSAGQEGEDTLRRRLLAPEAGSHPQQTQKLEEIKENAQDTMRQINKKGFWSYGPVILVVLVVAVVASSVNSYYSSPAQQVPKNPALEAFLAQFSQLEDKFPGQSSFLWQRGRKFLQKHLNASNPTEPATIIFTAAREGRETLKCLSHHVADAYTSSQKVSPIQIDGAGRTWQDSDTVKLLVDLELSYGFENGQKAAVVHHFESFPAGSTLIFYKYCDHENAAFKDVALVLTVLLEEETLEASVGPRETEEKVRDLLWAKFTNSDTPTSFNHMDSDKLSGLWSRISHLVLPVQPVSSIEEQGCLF

Turning to `COCCCN1C(=O)[C@@]2(Cc3ccccc31)c1ccccc1C(=O)N(Cc1ccccc1OC)[C@H]2c1ccc(CO)cc1`, the composite z-score in test [1] is 0.727; in [5], 1.04; in [7], 0.0224; in test [8] it was -0.913; in [9], -0.274; in [10], -0.108. Also, the composite z-score was -0.909 in [11]; 0.612 in test [12]; 0.9 in [13]; -0.426 in test [15]; -0.428 in test [16]; -0.352 in test [17]. Further, the composite z-score turned out to be 0.154 in [18], 0.514 in test [19] and 0.157 in test [20]. Besides, the z-score is -1.14 (inactive) in test [2]; -0.2 (inactive) in test [3]; -1.33 (inactive) in test [4]; 0.258 (inactive) in [6]; 0.307 (inactive) in test [14].

As to `O=C1N(Cc2ccccc2)c2ccccc2[C@H]2OC(c3ccc(OCCCO)cc3)=N[C@@]12Cc1ccccc1`, the composite z-score in test [1] is 1.54; in test [5], 2.58; in [7], -0.0058; in test [8], 1.54; in test [9] it was 1.1; in [10], -0.0525. For the same compound, the composite z-score in [11] was 1.53; in test [12], 0.655; in test [13], 0.794; in test [15], 1.16; in [16], 1.29; in test [17] it was 0.279. The values for the composite z-score in [18], in [19] and in [20] were 0.582, 0.194 and 0.925, respectively. The z-score was -0.915 (inactive) in test [2]; -0.469 (inactive) in [3]; 6.52 (inactive) in test [4]; -0.905 (inactive) in [6]; -0.385 (inactive) in [14].

On to `C=CC[C@]1(C(=O)NCCCOC)N=C(c2ccc(OCCCO)cc2)O[C@H]1c1ccccc1`, for which the composite z-score in test [1] was 0.36; in [5] it was 3.29; in [7], 0.037; in test [8], -0.0071; in [9], -0.0832; in [10], -0.146. For the same compound, the composite z-score in [11] is 1.08; in test [12] it was 0.107; in test [13] it was 1.05; in test [15], -0.418; in [16], 0.94; in [17] it was -1.69. In addition, the composite z-score in test [18] is -0.0778; in test [19], -1.13; in [20], -0.112. Also, the z-score in test [2] was -0.193 (inactive); in [3], -0.266 (inactive); in test [4] it was -0.739 (inactive); in [6], 0.753 (inactive); in test [14], -0.318 (inactive).

`O=C1OCCC=C[C@H]2OC34C=CCN(c5ccc(Cl)cc5)C(=O)[C@H]3N(CCO)C(=O)[C@@H]4C12` (stereo not given in full): the composite z-score in [1] is -0.502; in test [5], -0.241; in test [7], -0.121; in [8] it was -0.545; in test [9] it was -0.0792; in [10], -0.194. Besides, the composite z-score in test [11] is -0.358; in [12], -0.208; in test [13] it was 0.266; in test [15], -0.45; in test [16], -0.695; in [17] it was -0.723. The composite z-score was -0.683 in test [18], -0.568 in test [19] and -1.16 in [20]. Also, the z-score in test [2] is -0.237 (inactive); in test [3], -0.335 (inactive); in test [4], -0.253 (inactive); in test [6] it was 0.474 (inactive); in [14], -0.343 (inactive).
